Several values for one entry are separate records, joined by “and”; a condition that tells them apart may be missing. Equal entries are not always repeated. For some assays here: Results with a measured potency or affinity are listed apart.
Tests used:
Design in all cases: scale not given: direction of the effect not stated beside the values
[1] = molecular target: Protein translocase subunit SecA (Escherichia coli (strain K12)) (UniProt P10408); test: Assay to Identify E. coli SecA ATPase Inhibitors; format: functional; conditions: 30 µM
[2] = molecular target: T1, Ubiquitin-activating enzyme e1, putative (Leishmania donovani (strain BPK282A1)) (UniProt E9BSI1); test: Leishmania donovani Ubiquitin Activating Enzyme (LdE1); format: functional; conditions: 30 µM
T1 sequence (whole entry): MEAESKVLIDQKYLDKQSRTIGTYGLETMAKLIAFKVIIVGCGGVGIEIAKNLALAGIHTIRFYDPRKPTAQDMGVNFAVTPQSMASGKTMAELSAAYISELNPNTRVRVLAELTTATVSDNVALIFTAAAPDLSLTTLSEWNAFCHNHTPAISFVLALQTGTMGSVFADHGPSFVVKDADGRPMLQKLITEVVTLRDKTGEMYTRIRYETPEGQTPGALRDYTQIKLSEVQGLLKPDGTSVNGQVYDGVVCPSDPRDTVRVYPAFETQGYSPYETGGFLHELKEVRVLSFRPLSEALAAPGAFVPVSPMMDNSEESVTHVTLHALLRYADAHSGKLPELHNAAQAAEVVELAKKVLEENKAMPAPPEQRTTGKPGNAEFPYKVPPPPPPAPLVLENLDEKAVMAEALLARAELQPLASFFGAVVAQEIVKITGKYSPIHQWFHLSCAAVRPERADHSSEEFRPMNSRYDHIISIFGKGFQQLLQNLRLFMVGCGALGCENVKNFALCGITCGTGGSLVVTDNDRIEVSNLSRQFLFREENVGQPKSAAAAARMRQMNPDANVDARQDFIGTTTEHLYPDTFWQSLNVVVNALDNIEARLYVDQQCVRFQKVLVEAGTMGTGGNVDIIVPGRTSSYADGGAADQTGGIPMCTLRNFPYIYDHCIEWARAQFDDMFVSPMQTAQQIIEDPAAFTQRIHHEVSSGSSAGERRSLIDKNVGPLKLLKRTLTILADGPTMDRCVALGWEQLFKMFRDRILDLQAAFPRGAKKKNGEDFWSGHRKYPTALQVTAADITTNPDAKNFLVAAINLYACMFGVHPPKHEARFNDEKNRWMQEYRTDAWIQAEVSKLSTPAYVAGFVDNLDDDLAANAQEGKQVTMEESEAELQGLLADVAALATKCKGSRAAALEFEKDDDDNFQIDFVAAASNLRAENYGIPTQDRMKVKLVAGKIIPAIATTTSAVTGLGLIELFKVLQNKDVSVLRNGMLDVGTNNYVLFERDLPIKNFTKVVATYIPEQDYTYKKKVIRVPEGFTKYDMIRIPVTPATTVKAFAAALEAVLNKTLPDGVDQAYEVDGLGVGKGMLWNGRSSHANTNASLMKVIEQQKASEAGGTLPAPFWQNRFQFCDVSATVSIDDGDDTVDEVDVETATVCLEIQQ

[3] = molecular target: Sialic acid-binding Ig-like lectin 9 (Homo sapiens) (UniProt Q9Y336); test: Hs-Siglec9 ALPHAscreen SOP 20170721; conditions: 10 µM
Trypanosoma cruzi = test: Trypanosoma cruzi phosphomannomutase and mannose-1-phosphate guanylyltransferase assay; format: functional; conditions: 10 µM
[4] = molecular target: T2, Arginase-2, mitochondrial (Homo sapiens) (UniProt P78540); test: in vitro enzyme assay to detect the production of urea directly proportional to the activity of Arginase II; format: functional; conditions: 33.3 µM; also: in the data most compounds retested in dose-response had high values
T2 sequence (whole entry): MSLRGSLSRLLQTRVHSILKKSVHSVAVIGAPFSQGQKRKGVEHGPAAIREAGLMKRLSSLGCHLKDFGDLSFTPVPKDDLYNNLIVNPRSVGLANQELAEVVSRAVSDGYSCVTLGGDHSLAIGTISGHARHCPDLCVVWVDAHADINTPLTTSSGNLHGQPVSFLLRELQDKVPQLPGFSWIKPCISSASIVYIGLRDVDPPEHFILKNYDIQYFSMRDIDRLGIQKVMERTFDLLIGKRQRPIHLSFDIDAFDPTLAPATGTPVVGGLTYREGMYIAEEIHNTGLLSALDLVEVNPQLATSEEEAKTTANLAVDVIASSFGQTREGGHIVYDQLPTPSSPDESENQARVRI

[5] = molecular target: T3, Proteasome subunit beta (Trypanosoma cruzi) (UniProt O96673); test: Trypanosoma cruzi proteasome chymotrypsin-like activity (TcProtChymo) assay.; also: in the data most compounds retested in dose-response had high values; format: functional; conditions: 9.37 µM
T3 sequence (whole entry): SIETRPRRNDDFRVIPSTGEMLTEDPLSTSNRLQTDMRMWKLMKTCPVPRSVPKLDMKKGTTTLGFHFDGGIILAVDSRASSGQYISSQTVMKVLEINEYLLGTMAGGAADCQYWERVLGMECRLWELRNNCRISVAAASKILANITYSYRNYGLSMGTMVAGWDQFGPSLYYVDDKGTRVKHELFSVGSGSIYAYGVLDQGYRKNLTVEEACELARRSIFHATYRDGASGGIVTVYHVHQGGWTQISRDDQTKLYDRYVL

Homo sapiens = species on record: Homo sapiens; test: To identify inhibition of the IFN signalling (Jak-Stat) pathway via expression of an eGFP reporter gene under the control of an IFN-stimulated response element (ISRE) containing MxA promoter.; format: functional; conditions: 30 µM
[6] = molecular target: T4, Tyrosyl-tRNA synthetase, putative (Trypanosoma cruzi (strain CL Brener)) (UniProt Q4DSP6); test: Trypanosoma cruzi tyrosyl tRNA synthetase (TcYRS) _High Tyrosine SOP; format: functional; conditions: 30 µM; also: in the data most compounds retested in dose-response had high values
T4 sequence (whole entry): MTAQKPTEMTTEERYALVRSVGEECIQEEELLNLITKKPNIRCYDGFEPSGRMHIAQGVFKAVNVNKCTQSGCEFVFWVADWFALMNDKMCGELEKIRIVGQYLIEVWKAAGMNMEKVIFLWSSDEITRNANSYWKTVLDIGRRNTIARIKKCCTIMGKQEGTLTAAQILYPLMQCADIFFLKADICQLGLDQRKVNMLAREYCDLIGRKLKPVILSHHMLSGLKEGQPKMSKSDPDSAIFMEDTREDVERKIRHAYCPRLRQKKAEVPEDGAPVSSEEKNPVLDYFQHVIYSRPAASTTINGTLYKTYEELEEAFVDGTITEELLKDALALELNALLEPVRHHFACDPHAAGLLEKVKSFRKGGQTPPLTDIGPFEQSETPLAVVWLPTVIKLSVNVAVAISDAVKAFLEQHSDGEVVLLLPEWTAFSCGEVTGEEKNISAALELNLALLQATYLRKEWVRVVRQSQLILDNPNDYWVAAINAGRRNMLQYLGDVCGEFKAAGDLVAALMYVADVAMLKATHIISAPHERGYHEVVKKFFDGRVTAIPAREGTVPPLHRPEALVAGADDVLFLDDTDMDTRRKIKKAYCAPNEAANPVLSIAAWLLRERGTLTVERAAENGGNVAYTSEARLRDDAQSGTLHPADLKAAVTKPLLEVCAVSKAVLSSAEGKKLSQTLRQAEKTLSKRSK

[7] = molecular target: T4, Tyrosyl-tRNA synthetase, putative (Trypanosoma cruzi (strain CL Brener)); test: Trypanosoma cruzi tyrosyl tRNA synthetase (TcYRS) SOP; format: functional; conditions: 30 µM
[8] = molecular target: Chromo domain-containing protein 1 (Saccharomyces cerevisiae (strain ATCC 204508 / S288c) (Baker's yeast)) (UniProt P32657); test: ScCHD-1 Enzyme Inhibition Assay; format: functional; conditions: 30 µM; also: in the data most compounds retested in dose-response had high values
N/A = test: Trypanosoma cruzi proteasome luciferase counter-screen; format: functional; conditions: 9.37 µM

Sequence of Chromo domain-containing protein 1 (Saccharomyces cerevisiae (strain ATCC 204508 / S288c) (Baker's yeast)) (P32657 whole entry, the tested form may be a part): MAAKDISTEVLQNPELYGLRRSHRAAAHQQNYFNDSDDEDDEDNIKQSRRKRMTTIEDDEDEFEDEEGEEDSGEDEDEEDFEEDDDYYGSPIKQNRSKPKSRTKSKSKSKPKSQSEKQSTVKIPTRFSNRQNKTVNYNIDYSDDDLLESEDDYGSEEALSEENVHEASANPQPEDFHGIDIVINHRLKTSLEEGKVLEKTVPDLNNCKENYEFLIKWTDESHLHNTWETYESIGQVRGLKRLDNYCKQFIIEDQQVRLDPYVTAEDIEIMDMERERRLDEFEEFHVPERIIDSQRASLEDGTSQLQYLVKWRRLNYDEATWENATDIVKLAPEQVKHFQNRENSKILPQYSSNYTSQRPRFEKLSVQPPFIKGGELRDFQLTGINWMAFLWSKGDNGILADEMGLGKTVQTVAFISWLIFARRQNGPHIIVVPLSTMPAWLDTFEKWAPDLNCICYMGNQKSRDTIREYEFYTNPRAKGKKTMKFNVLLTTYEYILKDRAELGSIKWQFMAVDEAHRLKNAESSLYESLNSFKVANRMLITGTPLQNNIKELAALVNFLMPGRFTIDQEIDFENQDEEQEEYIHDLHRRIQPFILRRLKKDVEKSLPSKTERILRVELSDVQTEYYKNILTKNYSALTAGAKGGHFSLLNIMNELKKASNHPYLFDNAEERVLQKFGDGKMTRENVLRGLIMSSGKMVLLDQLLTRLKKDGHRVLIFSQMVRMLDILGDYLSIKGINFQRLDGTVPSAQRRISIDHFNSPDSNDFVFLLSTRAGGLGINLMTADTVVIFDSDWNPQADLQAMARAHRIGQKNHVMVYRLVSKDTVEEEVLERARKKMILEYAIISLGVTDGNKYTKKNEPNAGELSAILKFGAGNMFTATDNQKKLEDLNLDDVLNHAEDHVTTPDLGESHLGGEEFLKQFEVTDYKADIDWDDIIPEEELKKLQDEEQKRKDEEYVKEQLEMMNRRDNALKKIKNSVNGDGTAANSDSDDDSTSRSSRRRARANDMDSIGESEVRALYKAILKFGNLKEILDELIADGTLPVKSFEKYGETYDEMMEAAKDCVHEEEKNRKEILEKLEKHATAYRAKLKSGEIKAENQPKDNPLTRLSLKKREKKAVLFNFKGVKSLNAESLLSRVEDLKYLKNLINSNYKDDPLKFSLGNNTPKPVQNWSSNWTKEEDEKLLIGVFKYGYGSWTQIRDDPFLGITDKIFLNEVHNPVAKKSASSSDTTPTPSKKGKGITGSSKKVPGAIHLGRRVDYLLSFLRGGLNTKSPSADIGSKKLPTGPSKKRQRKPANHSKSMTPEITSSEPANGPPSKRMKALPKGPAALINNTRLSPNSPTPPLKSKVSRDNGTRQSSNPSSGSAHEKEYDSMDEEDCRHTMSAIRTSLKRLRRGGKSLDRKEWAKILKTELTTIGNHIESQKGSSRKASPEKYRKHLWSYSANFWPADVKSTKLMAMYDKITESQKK
Sequence of Protein translocase subunit SecA (Escherichia coli (strain K12)) (P10408 whole entry): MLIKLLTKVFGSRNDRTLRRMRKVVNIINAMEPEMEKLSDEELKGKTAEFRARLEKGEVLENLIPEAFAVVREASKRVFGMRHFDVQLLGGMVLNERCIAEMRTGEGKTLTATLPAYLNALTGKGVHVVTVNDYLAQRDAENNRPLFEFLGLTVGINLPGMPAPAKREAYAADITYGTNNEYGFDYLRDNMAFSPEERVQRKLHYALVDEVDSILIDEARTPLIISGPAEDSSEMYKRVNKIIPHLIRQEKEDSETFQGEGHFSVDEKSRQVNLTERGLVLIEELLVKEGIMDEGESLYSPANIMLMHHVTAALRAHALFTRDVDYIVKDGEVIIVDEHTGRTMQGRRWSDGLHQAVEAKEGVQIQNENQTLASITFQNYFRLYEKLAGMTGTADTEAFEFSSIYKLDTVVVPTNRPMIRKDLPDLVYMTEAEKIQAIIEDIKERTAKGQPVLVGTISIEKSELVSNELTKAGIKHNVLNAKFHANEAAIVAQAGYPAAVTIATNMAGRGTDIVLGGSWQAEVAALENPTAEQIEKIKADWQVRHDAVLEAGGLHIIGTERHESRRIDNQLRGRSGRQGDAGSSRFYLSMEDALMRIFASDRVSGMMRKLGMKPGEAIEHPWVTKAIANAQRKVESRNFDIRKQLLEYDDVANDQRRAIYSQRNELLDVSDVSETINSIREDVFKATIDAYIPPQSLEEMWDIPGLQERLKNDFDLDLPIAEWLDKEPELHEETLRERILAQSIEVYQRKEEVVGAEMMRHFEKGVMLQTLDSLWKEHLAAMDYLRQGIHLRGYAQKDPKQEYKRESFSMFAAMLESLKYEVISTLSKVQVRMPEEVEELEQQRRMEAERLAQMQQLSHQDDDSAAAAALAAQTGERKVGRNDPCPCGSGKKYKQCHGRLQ
Sequence of Sialic acid-binding Ig-like lectin 9 (Homo sapiens) (Q9Y336 whole entry): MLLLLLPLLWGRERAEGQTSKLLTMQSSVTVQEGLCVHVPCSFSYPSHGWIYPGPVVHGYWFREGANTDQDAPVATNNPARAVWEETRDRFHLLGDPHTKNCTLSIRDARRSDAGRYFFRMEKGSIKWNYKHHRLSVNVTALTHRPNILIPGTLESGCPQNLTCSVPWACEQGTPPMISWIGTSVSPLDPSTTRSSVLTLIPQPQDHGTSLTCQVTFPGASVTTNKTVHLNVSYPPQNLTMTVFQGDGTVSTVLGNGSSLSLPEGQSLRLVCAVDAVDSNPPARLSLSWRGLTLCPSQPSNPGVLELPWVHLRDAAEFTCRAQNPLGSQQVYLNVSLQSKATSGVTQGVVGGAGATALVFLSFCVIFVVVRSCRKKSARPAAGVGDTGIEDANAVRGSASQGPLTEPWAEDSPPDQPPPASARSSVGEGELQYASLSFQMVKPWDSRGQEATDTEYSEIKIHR

Row | SMILES | Percent Effect [1] [%] | Percent Effect [2] [%] | Percent Effect [3] [%] | Percent Effect (Trypanosoma cruzi) [%] | Percent Effect [4] [%] | Percent Effect [5] [%] | Percent Effect (Homo sapiens) [%] | Percent Effect [6] [%] | Percent Effect [7] [%] | Percent Effect [8] [%] | Percent Effect (N/A)
1 | COc1ccc(OC)c(C2CCN(Cc3nc(C)n4ccccc34)C2)c1 (centres undefined) | -4.56 | -2.7 | 16.9 | 2.81 | 17.1 | 17.8 | 17.9 | 13.3 | 26.8 | -3.48 | –
2 | COc1ccccc1OC1CCN(Cc2cnc(N(C)C)nc2)CC1 | -8.85 | 0 | 3.25 | -1.84 | -3.15 | – | 1.97 | 3.72 | 9.76 | -4 | 13.7% and 17.2%
3 | O=C(NCCn1ccnc1)N1CCCC1c1ccsc1 (centres undefined) | -1.45 | 10.3 | -12.8 | 8.73 | 1.64 | 17.7 | -7.37 | 6.22 | 20.5 | -4.56 | –
4 | Cc1cnn(C2CCCN(C(=O)Cc3ccc(-n4cccn4)cc3)C2)c1 (centres undefined) | -6.71 | -2.67 | 3.46 | 3.81 | 2.66 | 1.27 | 6.09 | -1.58 | 5.13 | -7.75 | –
5 | CCc1nc(C2CCCN2C(=O)CCn2cncn2)no1 (centres undefined) | -0.886 | 0 | 9.32 | -1.49 | 1.02 | 3.51 | 3.97 | 0.98 | -2.35 | -0.634 | –
6 | CC(C)NC(=O)[C@@H](NC(=O)N1CCN(c2ccc(Cl)cc2)CC1)C(C)C | -9.49 | -5.41 | -0.377 | -3.78 | -3.85 | 12.2 | 31.6 | 0.532 | -4.88 | -2.5 | –
7 | CN(Cc1ccc(F)cc1)[C@@H]1CN(C(=O)c2cccs2)C[C@H]1O | -4.06 | 17.3 | -0.715 | 1.97 | -3.1 | 17.6 | 10.6 | 5.29 | 20 | -21.9 | –
8 | Cc1ccc(CN2CCCn3c(nc(Cn4cncn4)cc3=O)C2)s1 | -8.68 | 11.7 | -3.78 | 2.43 | -1.22 | 7.5 | -3.95 | 4.74 | 12.8 | -1.68 | –
9 | CC(C)(N)C(=O)N1CCCC1c1cncc(Oc2ccc(F)cc2)n1 (centres undefined) | -4.32 | 17.3 | 10.6 | 0.789 | -0.443 | 1.31 | -1.85 | 6.35 | 15 | -24.2 | –
10 | CC(C)CCC(=O)NC(C)c1nnc2n1CCCCC2 (centres undefined) | -1.02 | 10.4 | 4.23 | 2.42 | -0.205 | 6.84 | -5.87 | 2.94 | 7.06 | -9.02 | –
11 | CC(C(=O)Nc1ncccn1)N1CCCN(c2nccs2)CC1 (centres undefined) | -0.557 | 15.4 | -8.35 | -7.04 | 2.05 | 14.8 | 22.9 | 4.31 | 1.21 | -2.28 | –
12 | Cc1cc(C)n(CC2CCCN2CCCS(N)(=O)=O)n1 (centres undefined) | -1.45 | 10.3 | -5.77 | 7.61 | 4.1 | 18.3 | 20.4 | 3.35 | 18.1 | -2.57 | –
13 | CN(C)c1ccc(C(=O)NCC2(c3ccccc3)CCOCC2)cc1 | -0.155 | 22.7 | -5.97 | 1.38 | -2.21 | 15.4 | 9.64 | 0 | 15 | -24.2 | –
14 | Cc1noc(C)c1C(=O)N1CC[C@H]2C[C@@H](c3nccs3)O[C@@H]2C1 | -6 | 6.49 | 1.62 | 5.55 | -10.5 | 14.2 | -13.4 | 7.89 | 12.8 | -3.15 | –
15 | CCS(=O)(=O)N1C[C@@H](OCc2cccnc2)[C@H]2OCCC[C@H]21 | -10.2 | 1.3 | 6.61 | -4.58 | -3.64 | 7.68 | 9 | 4.74 | 7.69 | 0.0373 | –
16 | CCC(NC(=O)c1ccco1)c1ccccc1OCC(=O)N1CCCC1 (centres undefined) | -0.841 | 20.5 | -7.21 | 8.92 | -5.33 | 12.5 | 13.3 | 3.35 | 22.9 | -5.94 | –
17 | CO[C@@H]1CC[C@@H](N(C)C(=O)COc2ccc(F)cc2)[C@H]1O | -0.0302 | 9.33 | 5.58 | -6.31 | 5.31 | 10.8 | 9.43 | 1.06 | 7.5 | -24 | –
18 | CCc1ccc(O)c(C(=O)NC2CCN(Cc3ccncc3)CC2)c1 | -1.01 | 12.8 | -9.09 | -4.98 | 1.64 | 5.55 | 44.9 | 1.44 | 8.43 | -6.65 | –
19 | Cc1[nH]/c(=N\C(=O)c2csc(NC3CC3)n2)sc1C | -5.11 | 8.11 | -0.99 | -1.84 | -1.75 | – | 10.7 | 11.2 | 14.6 | 14.5 | –
20 | c1ccc(OCc2nnc3n2CCN(CC2CCOCC2)C3)nc1 | -2.49 | 1.3 | -1.26 | -1.07 | -2.43 | -0.0883 | -3.47 | 0.526 | -89.7 | -2.56 | –
21 | Cc1nnc(NC(=O)CN2CCCC(Cn3cncn3)C2)s1 (centres undefined) | -3.75 | 10.7 | 7.25 | 1.41 | 6.21 | 12.3 | -17.8 | 5.79 | 10.3 | -8.83 | –

From ChEMBL document CHEMBL3988442, “University of Dundee, Small-Polar-MMV Screening Library” (2021)
